Rin1-Abl PPI inh – human Rin1-Abl interaction inhibition; P00519+Q13671; TR-FRET Rin1/Abl binding, biochemical; inhibition, % at 7.35 µM; 0.4% of 360,000 active; in the data active = inhibition above about 5%, passing the limit was not always enough
eLon inh – inhibitors of E. coli Lon protease; 0.42% of 360,000 active; purified E. coli Lon protease, fluorescence polarization; inhibition, % at 7.94 µM; AID 602123; in the data active = inhibition above about 13%, passing the limit was not always enough
pPAFAH inh – pPAFAH (human) enzyme inhibition. Q13093. recombinant pPAFAH, FP-rhodamine probe fluorescence polarization. inhibition, % at 3.39 µM. 1.5% of 330,000 active. AID 463082;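 active = inhibition above the mean inhibition across the screen plus 3 SD, cut at about 25% in these data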;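 also: inhibitors block binding of the rhodamine activity-based probe so polarization drops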
PAFAH1B2 inh – blocks human PAF acetylhydrolase 1b catalytic subunit 2. P68402. recombinant PAFAH1B2, FP-rhodamine activity probe, fluorescence polarization. inhibition, % at 3.39 µM. 1.2% of 340,000 active;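 active = inhibition above the mean of all tested compounds plus 3 SD, cut at about 24% in these data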
Target sequence (P68402 whole entry, looked up): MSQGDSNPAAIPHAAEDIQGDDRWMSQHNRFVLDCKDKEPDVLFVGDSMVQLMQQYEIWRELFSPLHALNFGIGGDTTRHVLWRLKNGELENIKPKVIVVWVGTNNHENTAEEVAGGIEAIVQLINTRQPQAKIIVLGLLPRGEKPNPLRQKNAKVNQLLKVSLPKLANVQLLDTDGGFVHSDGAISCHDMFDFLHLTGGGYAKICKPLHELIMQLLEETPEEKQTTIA
PAFAH1B3 inh – blocks human PAF acetylhydrolase 1B catalytic subunit 3. Q15102. recombinant PAFAH1B3, FP-rhodamine probe, fluorescence polarization. inhibition, % at 3.39 µM. 0.28% of 340,000 active;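 active = inhibition above the screen-wide average of all tested compounds plus 3 SD, cut at about 25% in these data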
Target sequence (Q15102 whole entry, looked up): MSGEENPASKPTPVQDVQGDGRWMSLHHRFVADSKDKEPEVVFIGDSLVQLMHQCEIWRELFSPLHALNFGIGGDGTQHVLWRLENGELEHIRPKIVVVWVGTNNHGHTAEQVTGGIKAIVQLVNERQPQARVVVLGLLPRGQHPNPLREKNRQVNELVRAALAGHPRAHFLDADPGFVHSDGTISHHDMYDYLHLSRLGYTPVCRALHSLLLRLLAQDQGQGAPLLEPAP
PAFAH2 FP inh – inhibitors of human PAFAH2; Q99487; recombinant PAFAH2, FP-rhodamine activity probe, fluorescence polarization; inhibition, % at 3.39 µM; 0.99% of 340,000 active;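 active = inhibition above the mean over all tested compounds plus 3 SD, cut at about 30% in these data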;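 also: inhibitors block probe labeling of enzyme so polarization drops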
Each line names hits and unclear results; the compound was inactive in the other large screens. In the library only some 3.1% were active in any assay of this set; here they are far more common.

O=C(CNC(=O)C1CCCCC1)OCC(=O)c1ccc(Cl)s1	none
O=C(Cc1ccc(F)cc1)OCC(=O)N1CCN(S(=O)(=O)c2ccc(Cl)cc2)CC1	pPAFAH inh 32.8
Cc1cccc(NC(=S)NNC(=O)c2csc3c2CCC(C)C3)c1 (stereo unspecified)	pPAFAH inh 27.2
COc1cccc2c(=O)c3cccc(N)c3[nH]c12	pPAFAH inh 30.9
NNC(=O)c1oc2nc(-c3cccs3)cc(-c3ccco3)c2c1N	pPAFAH inh 32
O=C(CSc1ccc(F)cc1)Nc1ccc(Br)cc1	none
O=C(CCCOc1ccccc1)N1CCN(S(=O)(=O)c2ccc(Cl)cc2)CC1	PAFAH1B2 inh 29.5
CCn1c(SCC(=O)N/N=C/c2ccc(OC)c(OC)c2)nc2ccccc21	none
CC(=O)OCC(=O)C1(O)CCC2C3CCC4CC(O)CCC4(C)C3C(=O)CC21C (stereo unspecified)	none (no result: pPAFAH inh, PAFAH1B2 inh, PAFAH1B3 inh, PAFAH2 FP inh)
CCc1ccc(S(=O)(=O)/N=C2\C=C(Nc3ccc(C(=O)O)cc3)C(=O)c3ccccc32)cc1	pPAFAH inh 33, PAFAH1B2 inh 32, PAFAH1B3 inh 58, PAFAH2 FP inh 50
NC(=NCc1ccccc1)NN=Cc1ccnc2ccccc12	none (no result: pPAFAH inh, PAFAH1B2 inh, PAFAH1B3 inh, PAFAH2 FP inh)
O=C(O)c1ccc(Nc2nc3ccccc3nc2NS(=O)(=O)c2ccc(F)cc2)cc1	none
O=C(NCC1CCCO1)c1ccc(Cl)c(S(=O)(=O)N2CCCCC2)c1 (stereo unspecified)	none
c1ccc(C2CCC(N3CCN(c4ccccc4)CC3)CC2)cc1 (stereo unspecified)	none
CCOC(=O)c1c2c(n(-c3ccc(OC)cc3)c1C)C(=O)C(=O)c1ccccc1-2	PAFAH1B2 inh 30.5, PAFAH1B3 inh 76.5, PAFAH2 FP inh 55.8 (no result: pPAFAH inh)
Cc1cc(C)c(S(=O)(=O)NCCc2cc3ccc(C)c(C)c3[nH]c2=O)c(C)c1	none
Cc1ccc(C)c(S(=O)(=O)Nc2cc(SCC(=O)O)c(O)c3ccccc23)c1	eLon inh 33.5, PAFAH1B2 inh 72.3, PAFAH1B3 inh 51.0, PAFAH2 FP inh 34.1
Cc1ccc([N+](=O)[O-])cc1-c1ccc(/C=C(\C#N)c2[nH]nc(N)c2C#N)o1	pPAFAH inh 30.0
Cc1oc(C)c2c(=O)ccc3c(c12)OC(N)=C(C#N)C3c1ccc(F)cc1 (stereo unspecified)	pPAFAH inh 31.7
CCN(CC)c1ccc(N=C2C(=O)Nc3ccccc32)cc1	pPAFAH inh 29
CCN(CC)S(=O)(=O)c1ccc(N/N=C/c2ccccc2OCC(=O)O)c([N+](=O)[O-])c1	pPAFAH inh 30.2
Nc1nc(-c2cccc(Br)c2)cs1	none
Cc1cc(C)nc(/N=C(\N)Nc2ccc(OCCC(C)C)cc2)n1	none
O=c1oc2c(-c3cccc(F)c3)cc(O)cc2s1	pPAFAH inh 27.1
CC(C)(C)c1ccc(NC(=O)C2CCCN(c3cnccn3)C2)cc1 (stereo unspecified)	none
CCOc1ccc(S(=O)(=O)N2CCCCC2)cc1NC(=O)Cc1cccc(C(F)(F)F)c1	none
CCOC(=O)Cn1cnc(C)c1	none (no result: pPAFAH inh)
O=C(NNC(=O)C12CC3CC(CC(C3)C1)C2)c1cccc([N+](=O)[O-])c1	PAFAH1B2 inh 30.5
COc1ccc(N=Cc2cc(Cc3ccccc3Cl)cc([N+](=O)[O-])c2O)cc1OC	none
CN(C)c1ccc(C(=O)OCC(=O)NCCCc2ccccc2)cc1	pPAFAH inh 33, PAFAH2 FP inh 85
Cc1ccc(NC(=O)C(C)N2CCN(C)CC2)cc1S(=O)(=O)N1CCOCC1 (stereo unspecified)	none
Cc1ccc(NC2CNC(=O)NC2=O)cc1C (stereo unspecified)	none (no result: pPAFAH inh)
COc1cc(Cl)c(C)cc1NC(=O)COC(=O)C1CC1C (stereo unspecified)	none
Nc1nc(N2CCN(C(=O)c3ccco3)CC2)nc2ccc(Br)cc12	none
NC(=O)C1CCCN(C(=O)c2[nH]c(C(F)(F)F)nc2-c2ccccc2)C1 (stereo unspecified)	none (no result: pPAFAH inh, PAFAH1B2 inh, PAFAH1B3 inh, PAFAH2 FP inh)
O=C(CCCn1cncn1)N1CCCC(Nc2ccc(F)cc2)C1 (stereo unspecified)	none (no result: pPAFAH inh)
C=CCNC(=O)CSCc1ccc(Br)cc1	PAFAH1B2 inh 26.8
CCOC(=O)c1c(C)[nH]c(O)c1C=Nc1ccc(C(F)(F)F)cc1	PAFAH1B3 inh 31
CCN(CC)c1c(C)nc2ccc(C(=O)Nc3cc(-c4ccccc4)ccc3OC)cn12	none (no result: pPAFAH inh, PAFAH1B2 inh, PAFAH1B3 inh, PAFAH2 FP inh)
CC(=O)Nc1ccc(C23CC4CC(CC(C4)C2)C3)cc1	PAFAH1B2 inh 26
NC(=O)C1CCN(C(=O)CN(C2CCCCC2)S(=O)(=O)c2ccc(F)cc2)CC1	none
Cc1ccccc1NS(=O)(=O)c1ccc(C(=O)NCC(c2ccco2)N(C)C)cc1 (stereo unspecified)	pPAFAH inh 30.1
O=C(CCNS(=O)(=O)c1ccccc1)NCCCSc1ccccc1	PAFAH1B2 inh 36
CCCc1ccc(OCc2ccc(C(=O)N3CCSCC3)o2)cc1	pPAFAH inh 24.6
C=CCNC(=O)CSc1ccc(Cl)cc1	PAFAH1B2 inh 28.7
COc1ccc(C(=O)N/C(=C/c2ccc(Cl)cc2)C(=O)Nc2ccc(C(=O)O)cc2)cc1	none (no result: pPAFAH inh)
O=C(COC(=O)c1ccc(-c2ccccc2)cc1)Nc1ccccc1-c1ccccc1	none
N#C/C(=C(/O)COC(=O)Cc1c[nH]c2ccccc12)c1nc2ccccc2[nH]1	pPAFAH inh 24.9
O=C(NCC(c1ccco1)N1CCCCC1)c1ccc(COc2ccc(Cl)cc2)cc1 (stereo unspecified)	PAFAH1B2 inh 30.7 (no result: pPAFAH inh)
Oc1ccccc1C1NN=C(c2ccccc2)S1 (stereo unspecified)	PAFAH2 FP inh 49.5
COCCN(C(=O)CCC(=O)Nc1nccs1)C(C(=O)NCCC(C)C)c1ccc(OC)cc1 (stereo unspecified)	none
Cc1onc(-c2ccccc2)c1C(=O)N1CCCC(C)(C(=O)NS(=O)(=O)C2CC2)C1 (stereo unspecified)	none (no result: pPAFAH inh, PAFAH1B2 inh, PAFAH1B3 inh, PAFAH2 FP inh)
Oc1c(Cl)cc(Oc2cc(Cl)c(O)c(CN3CCOCC3)c2)cc1CN1CCOCC1	none (no result: pPAFAH inh)
CC(C)C[C@@H](COCc1ccc([N+](=O)[O-])cc1)N1CCN(C(=O)c2ccc(C(F)(F)F)cc2)CCC1=O	none (no result: Rin1-Abl PPI inh, pPAFAH inh, PAFAH1B2 inh, PAFAH1B3 inh, PAFAH2 FP inh)
COc1ccc(Cl)cc1S(=O)(=O)N1CCC(C(=O)NCCC2=CCCCC2)CC1	none
CN1CSC2=C(C#N)C(c3cccc(OCc4ccccc4)c3)CC(=O)N2C1 (stereo unspecified)	PAFAH2 FP inh 32.1
CC(=O)OCC1=C(C(=O)O)N2C(=O)C(NC(=O)c3ccc(COc4ccc(Cl)cc4)o3)C2SC1 (stereo unspecified)	pPAFAH inh 26.5, PAFAH1B2 inh 24.6
Cc1noc(C)c1NC(=O)N(C)C[C@H]1Oc2ccc(NC(=O)Cc3ccccc3)cc2C(=O)N([C@H](C)CO)C[C@@H]1C	none
Cc1ccc(CCNS(=O)(=O)c2ccc3c(c2)N(C)CCO3)cc1	PAFAH1B2 inh 29.9
CCCCNc1c(-c2ccc(OC)c(SC3CCCCC3)c2)nc2cnccn12	pPAFAH inh 33.0

Screening data from PubChem.
